Our source for the growth values is PubChem BioAssay (NCI).

Compounds without any hit were thinned out: in the full panel of roughly 83,000, 20% have a hit.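 96-well plates, one dose, 48 hours. Percent growth reported; active if below 10.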 Calls of active or inactive are those of the source.

Experiment in all cases: NCI-60 one-dose screen, 48 h (100 = growth as untreated, 0 = no growth, -100 = all killed)
Conditions in all cases: 10 µM unless noted

For test [1], the system named is T-47D breast.
Test [2] concerns BT-549 breast.
The test system of test [3] is MDA-MB-435 melanoma.
The test system of test [4] is SW-620 colon.
The test system of test [5] is MCF7 breast.
Test [6] relates to HCT-116 colon.
Test [7] relates to HCC-2998 colon.
The subject of test [8] is KM12 colon.

For `Cc1ccc(S(=O)(=O)c2nc(-c3ccc(F)cc3)oc2S(C)(=O)=O)cc1`, the growth in test [1] is 60.8% (inactive); in test [2] it was 43% (inactive); in test [3] it was 77.2% (inactive); in test [4] it was -66.3% (active); in test [5] it was 33.6% (inactive); in test [6] it was 36.3% (inactive). Further, the growth in test [7] is 102% (inactive); in test [8], 103% (inactive).
On to `O=C1C(SCc2ccccc2)=C(Cl)CN1c1ccc(Cl)cc1`, for which the growth in test [1] was 50.4% (inactive); in test [2], 109% (inactive); in test [3] it was 100% (inactive); in test [4] it was 101% (inactive); in test [5], 25.7% (inactive); in test [6], 89.7% (inactive). Further, the growth is 95.9% (inactive) in test [7] and 99.1% (inactive) in test [8].
Take `NS(=O)(=O)c1ccc(Nc2nc(Nc3ccccc3)nc(N3N=C(c4ccc(Cl)cc4)CC3c3ccc(Cl)cc3)n2)cc1` (centres undefined): the growth in test [1] is 51.3% (inactive); in test [2], 73.2% (inactive); in test [3] it was 39.1% (inactive); in test [4], 54.4% (inactive); in test [5], 12.8% (inactive); in test [6] it was 14.1% (inactive). For the same compound, the values for the growth in test [7] and in test [8] were 13.1% (inactive) and 5.08% (active), respectively.
On to `CCOC(=O)c1cccnc1Nc1ccc(NC(=O)Nc2ccc(Cl)c(C(F)(F)F)c2)cc1`, for which the growth in test [1] is -1.09% (active); in test [2], 60.9% (inactive); in test [3] it was 53.1% (inactive); in test [4], 37.1% (inactive); in test [5] it was 17.8% (inactive); in test [6] it was 16.4% (inactive). The values for the growth in test [7] and in test [8] were 50.4% (inactive) and 17.5% (inactive), respectively.
With `CCCN1C=C/C(=C\C(=O)n2ccc3ccccc32)c2ccccc21`, the growth in test [1] was 46.6% (inactive); in test [2] it was 103% (inactive); in test [3], 93% (inactive); in test [4], 86.6% (inactive); in test [5], 64.5% (inactive); in test [6] it was 69% (inactive). The figures for the growth in test [7] and in test [8] were 104% (inactive) and 84.8% (inactive), respectively.
`Cc1ccc(OCc2occc2C(=O)N2CCOCC2)cc1`: the growth in test [1] is 93.1% (inactive); in test [2], 117% (inactive); in test [3], 100% (inactive); in test [4], 102% (inactive); in test [5], 85.6% (inactive); in test [6], 105% (inactive). Moreover, the results for the growth in test [7] and in test [8] were 103% (inactive) and 107% (inactive), respectively.
`CN1CCN(c2ccc(Nc3nc(NCCCNS(=O)(=O)c4ccc(C(F)(F)F)cc4)c4sccc4n3)cc2)CC1`: the growth in test [1] is -29% (active); in test [2], -88.1% (active); in test [3], -62.4% (active); in test [4] it was -33.5% (active); in test [5], -70% (active); in test [6] it was -73.8% (active). Moreover, the values for the growth in test [7] and in test [8] were -63.5% (active) and -25.2% (active), respectively.
As to `COc1ccc(/C=N\NC(=O)c2cnn(CC(O)c3ccccc3)c2N)cc1OCc1ccc(Cl)cc1` (centres undefined), the growth was 56.9% (inactive) in test [1]; 109% (inactive) in test [2]; 78.7% (inactive) in test [3]; 64.5% (inactive) in test [4]; 60.8% (inactive) in test [5]; 49.4% (inactive) in test [6]. For the same compound, the growth in test [7] is 108% (inactive); in test [8], 75% (inactive).
On to `C#Cc1nc(/C=C/CCCCCCC(=O)NO)cs1`, for which the growth in test [1] is 51.6% (inactive); in test [2] it was 88.9% (inactive); in test [3] it was 55.3% (inactive); in test [4], 29.3% (inactive); in test [5], 48% (inactive); in test [6], 20% (inactive). Also, the growth is 108% (inactive) in test [7] and 74.7% (inactive) in test [8].
In the case of `C#CCOc1ccccc1/C=N/Nc1nc(-c2ccc(Cl)cc2)cs1`, the growth in test [1] is 71.9% (inactive); in test [2], 128% (inactive); in test [3] it was 104% (inactive); in test [4], 93.4% (inactive); in test [5], 77.5% (inactive); in test [6] it was 90.7% (inactive). In addition, the growth is 120% (inactive) in test [7] and 91.4% (inactive) in test [8].
Take `COc1cc2oc(-c3cccc(NC(=O)c4cccc([N+](=O)[O-])c4)c3)cc(=O)c2c(OC)c1OC`: the growth is 54.3% (inactive) in test [1]; 59.8% (inactive) in test [2]; 53.3% (inactive) in test [3]; 70.9% (inactive) in test [4]; 42.9% (inactive) in test [5]; 33.5% (inactive) in test [6]. For the same compound, the growth was 93.6% (inactive) in test [7] and 76.4% (inactive) in test [8].
In the case of `CC1(C)CC[C@]23CC[C@]4(C)[C@H](CC[C@@H]5[C@@]6(C)CC[C@H](N)C(C)(C)[C@@H]6CC[C@]54C)[C@H]2[C@H]1OC3`, the growth in test [1] is 88.1% (inactive); in test [2], 88.9% (inactive); in test [3], 90.6% (inactive); in test [4], -44.3% (active); in test [5], -8.5% (active); in test [6], -82.7% (active). The growth in test [7] was -15.9% (active); in test [8] it was 18% (inactive).
Regarding `COCCOc1ccc2ncc(C#Cc3cncc(C(=O)Nc4ccc(CN5CCN(C)CC5)c(C(F)(F)F)c4)c3)n2n1`, the growth in test [1] was 59.6% (inactive); in test [2] it was 0.139% (active); in test [3] it was 11.5% (inactive); in test [4] it was -34% (active); in test [5], -59.8% (active); in test [6], -86.7% (active). Also, the growth is 33.6% (inactive) in test [7] and 0.84% (active) in test [8].
